# Measured values published in the supplement of paper PMC12636033.
# ± gives the standard deviation of the averaged measurements. Over roughly 33,000 sequences, “E-score (rank enrichment, -0.5 to 0.5)” has its median near -0.0043; the highest 2% begin near 0.24. The entries come from a sample that favours the highest values as a whole.
# Tested on: 2Sp-muMax20 (muMax20 with two 2,6-bis(methyl)pyridine Cys staples)
# Assay: PBM 8-mer E-score (E-score (rank enrichment, -0.5 to 0.5)); higher = stronger preferential binding
# Experimental: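 Protein binding microarray (universal PBM chip covering all 10-mers in fixed probe flanks) with chemically synthesized human Max(13-93) bHLH-LZ analogs (not full-length Max) bearing noncanonical residues (hArg, Tha, Aib, Nle at 65) and aromatic Cys staples. Read-out per 8-mer (and its reverse complement): E-score (rank-based enrichment, -0.5 to 0.5) and Z-score of median probe intensity.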
row,Sequence,PBM 8-mer E-score
1,GATACGGC,-0.079 ± 0.018
2,ATCGAAGG,-0.0475 ± 0.11
3,CATATAAG,0.168 ± 0.061
4,GCCTGCAA,-0.0187 ± 0.071
5,ATAATTAT,0.274 ± 0.062
6,ACGTGTCT,0.26 ± 0.046
7,ACGAACTC,-0.159 ± 0.021
8,AATATGTG,0.191 ± 0.037
9,ATACTTGG,0.0935 ± 0.004
10,AGTAATTA,0.256 ± 0.051
11,CATGGGGA,0.124 ± 0.043
12,CTTAACTA,0.092 ± 0.0028
13,ATTAATAC,0.256 ± 0.1
14,TCTTATAA,0.193 ± 0.04
15,AAAATGCA,0.145 ± 0.012
16,GGATGTTA,0.196 ± 0.022
17,ACTTTTGG,0.145 ± 0.018
18,ACAAGAGA,-0.031 ± 0.039
19,AGCACGTC,-0.0658 ± 0.05
20,GTCCTTTA,-0.0713 ± 0.029
21,ATGCGTTA,0.243 ± 0.018
22,GGCGGACC,-0.233 ± 0.004
23,ATGGCATC,0.193 ± 0.081
24,CGATAAGC,-0.0518 ± 0.16
25,GATTTTCC,-0.0716 ± 0.0054

row,Sequence,PBM 8-mer E-score
1,CGAACATA,0.255 ± 0.034
2,AGTAGGGA,0.0183 ± 0.02
3,AAAAATAA,0.0898 ± 0.087
4,AGTTGAAA,-0.0343 ± 0.15
5,ACTCTCTA,0.158 ± 0.0044
6,ATGATGTC,0.14 ± 0.091
7,ACTTTATC,-0.0354 ± 0.037
8,ACCTCTCT,-0.0431 ± 0.11
9,CACACGTC,-0.0411 ± 0.069
10,CACGATAA,0.0394 ± 0.0045
11,AACTACTA,0.144 ± 0.025
12,ACGCATGG,0.13 ± 0.026
13,ACATATAA,0.333 ± 0.0052
14,CTCGGTGC,-0.163 ± 0.12
15,ACGCATGC,0.277 ± 0.06
16,ACACATAG,-0.0161 ± 0.023
17,GCCCATAA,-0.0636 ± 0.086
18,ACACTTTG,0.0709 ± 0.076
19,CCCAATTC,0.246 ± 0.083
20,CTTATCGA,0.0942 ± 0.054
21,ACATTTTA,0.232 ± 0.019
22,AACGGCCA,-0.0961 ± 0.022
23,ATGTAAAT,0.159 ± 0.029
24,CTATATGA,0.145 ± 0.07
25,GCATAAGA,0.0752 ± 0.0016

row,Sequence,PBM 8-mer E-score
1,ATCTAAGA,-0.0722 ± 0.047
2,ATATATCC,0.285 ± 0.096
3,ATCTCTGA,-0.0124 ± 0.14
4,GCCAGGGC,-0.343 ± 0.022
5,CGTGGGTA,0.0577 ± 0.045
6,ACATTCGG,-0.0311 ± 0.13
7,ACAAGTCA,0.0779 ± 0.031
8,CTCGCGAC,0.0452 ± 0.004
9,TACATATA,0.262 ± 0.09
10,GATCTTGA,0.263 ± 0.086
11,AACAATTG,0.0804 ± 0.12
12,AGCCCGTA,-0.23 ± 0.063
13,GTATCAGA,-0.0699 ± 0.043
14,GCTGATTA,0.273 ± 0.011
15,TGGCGTAA,0.0766 ± 0.16
16,AACGCGTT,0.0704 ± 0.016
17,CTAAAGCA,0.0725 ± 0.028
18,GCACATGA,0.151 ± 0.036
19,ATCCAGTG,-0.0872 ± 0.065
20,GTATATTA,0.243 ± 0.0031
21,AACTTCAA,0.0284 ± 0.018
22,CCTGCGAC,-0.0368 ± 0.021
23,CATGATAC,0.253 ± 0.048
24,CAACTATA,0.203 ± 0.018
25,CACGTGAG,0.255 ± 0.005

row,Sequence,PBM 8-mer E-score
1,CACGCGGA,0.357 ± 0.015
2,TACATGCA,0.222 ± 0.018
3,GACGTGCC,-0.0934 ± 0.065
4,CCACAGTA,0.0513 ± 0.067
5,ATCTAACG,0.0512 ± 0.018
6,ATACGTAT,0.339 ± 0.022
7,CCATGTTA,0.155 ± 0.054
8,GTAAGTTA,0.0283 ± 0.0067
9,AAATTCTT,0.0344 ± 0.11
10,GTGCCCAC,-0.0178 ± 0.036
11,ACTAAGCT,-0.0864 ± 0.087
12,GAATATTA,0.22 ± 0.026
13,GCCGCCCC,0.0266 ± 0.044
14,CTGTATCC,0.236 ± 0.0094
15,GTTCTTTA,0.000435 ± 0.15
16,CCGCGCGC,0.13 ± 0.12
17,TTACATAA,0.259 ± 0.0094
18,AGCCTAAT,0.0715 ± 0.12
19,ACATATCG,0.115 ± 0.042
20,CTGTATTA,0.141 ± 0.0065
21,CTCATGCC,0.0321 ± 0.035
22,CAACGCCG,-0.168 ± 0.12
23,AGGGACCT,-0.13 ± 0.0014
24,ATTATAAG,0.28 ± 0.0046
25,GCTCCGAC,-0.215 ± 0.035

row,Sequence,PBM 8-mer E-score
1,TATGAATA,0.169 ± 0.078
2,CCCCGAAG,-0.126 ± 0.04
3,ATTACAGC,-0.033 ± 0.008
4,AAAATTAA,0.126 ± 0.057
5,ATATCCTA,0.0987 ± 0.0053
6,GAATGCTA,-0.14 ± 0.023
7,GTCCTGCA,-0.0516 ± 0.027
8,GTTTCAAA,0.073 ± 0.063
9,ATAAAAAT,0.16 ± 0.044
10,ACCTCGTC,-0.0184 ± 0.011
11,ATATCTTC,0.294 ± 0.022
12,CGAATGCC,-0.0493 ± 0.096
13,ATTCGTTG,-0.0514 ± 0.066
14,AAAATAAA,0.103 ± 0.018
15,ATGGGGAA,0.266 ± 0.018
16,ACGTGTAT,0.336 ± 0.015
17,GGCGCGCC,-0.0216 ± 0.12
18,GTACGTAA,0.101 ± 0.075
19,CGCACGCC,-0.0203 ± 0.1
20,ACAACACG,0.185 ± 0.037
21,ACGTGGTA,0.146 ± 0.11
22,GGTATAAA,0.134 ± 0.012
23,CATGATTA,0.24 ± 0.025
24,AACGTGTC,0.0326 ± 0.036
25,AGCATGCA,0.301 ± 0.023

row,Sequence,PBM 8-mer E-score
1,TCAATGGA,-0.0717 ± 0.0065
2,CAGCTGGC,0.00279 ± 0.062
3,ATGAGGGC,0.115 ± 0.015
4,AGATGTAT,0.167 ± 0.023
5,GAGCCAGA,-0.216 ± 0.14
6,CCGGGAAA,-0.0853 ± 0.032
7,CTATGTAA,0.00312 ± 0.013
8,ATCGTAAA,0.159 ± 0.07
9,TATAGAGA,-0.0265 ± 0.04
10,CACGCGAG,0.26 ± 0.025
11,GTATATAC,0.0149 ± 0.075
12,ACCAATAT,0.258 ± 0.045
13,TGACTACA,0.0909 ± 0.018
14,AGCAACAG,-0.0291 ± 0.074
15,CCATCTTA,-0.102 ± 0.052
16,ACGCGAAT,0.0678 ± 0.068
17,ATATGTGG,0.218 ± 0.032
18,CCACGTCC,-0.117 ± 0.06
19,CTTTTCAC,0.287 ± 0.021
20,AATACAGA,0.00182 ± 0.094
21,AATCACAA,0.144 ± 0.036
22,CCGTGACG,-0.127 ± 0.12
23,CTTCCGAA,-0.23 ± 0.024
24,AATATCAC,0.189 ± 0.038
25,GCTTCAGA,-0.0923 ± 0.073

row,Sequence,PBM 8-mer E-score
1,CGGTAACC,-0.288 ± 0.086
2,CAAATAAC,0.238 ± 0.041
3,AAATAGAT,0.227 ± 0.023
4,ACACGCGG,0.181 ± 0.012
5,TCGATTCA,0.0577 ± 0.023
6,CATGCGTA,0.291 ± 0.02
7,CCAAGGTA,-0.122 ± 0.08
8,TGTTTTAA,0.0917 ± 0.0018
9,CCTATAAA,-0.143 ± 0.042
10,ACTATAAT,0.1911 ± 0.00057
11,CCCCATAA,0.254 ± 0.037
12,CCACAGCA,0.0663 ± 0.031
13,ACTCCGGA,0.0232 ± 0.032
14,TATATATA,0.315 ± 0.019
15,GCGAGGTA,-0.144 ± 0.19
16,CAATAAAC,0.137 ± 0.053
17,AAATATAC,0.087005 ± 2.1e-05
18,ACGCATGA,0.136 ± 0.0059
19,CATTCGAC,-0.0616 ± 0.11
20,AATAGGTA,0.198 ± 0.0069
21,CAGCGGCC,-0.156 ± 0.048
22,ATTAATGG,0.0949 ± 0.013
23,AACGTGGA,0.0553 ± 0.0092
